A selection: hits, their analogues and other compounds. The true share with any hit is near 9.2%.
SMN2 splice up: qHTS Assay for Enhancers of SMN2 Splice Variant Expression; HEK293 SMN2-luciferase splicing reporter, luminescence, 30-36 h; Potency, µM (series often up to 46.1 µM), for inactives: at the top dose activity change, positive = activation, usual class: activators; 2.8% of 210,000 active; AID 1458, 2008; also: % of control where 0% means no effect; nearly all actives have a fitted effect of over 55% in size
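HEK293 cells carry an SMN2 […]–luciferase reporter in which exon 7 inclusion puts luciferase in frame. Cells were plated 10-12 h before compound addition, then incubated 30-36 h at 37C. ONE-Glo luminescence was read; sodium butyrate at 4.5 mM final served as control.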
FLuc modulator: qHTS profiling assay for firefly luciferase inhibitor/activator using purifed enzyme and Km concentrations of substrates (counterscreen for miR-21 project); Luciferin 4-monooxygenase (Photinus pyralis), P08659; AID 588342, 2011; purified FLuc, Km substrates, luminescence inhibition; Potency, µM (top dose mostly 57.5 µM), without a hit: at the top dose activity change, negative = inhibition, hits mostly inhibitors; 6.9% of 360,000 active;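 also: plate controls were vehicle for no effect and reference inhibitor for full effect; nearly all actives have a fitted effect of over 55% in size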
Target sequence (P08659 whole entry, looked up): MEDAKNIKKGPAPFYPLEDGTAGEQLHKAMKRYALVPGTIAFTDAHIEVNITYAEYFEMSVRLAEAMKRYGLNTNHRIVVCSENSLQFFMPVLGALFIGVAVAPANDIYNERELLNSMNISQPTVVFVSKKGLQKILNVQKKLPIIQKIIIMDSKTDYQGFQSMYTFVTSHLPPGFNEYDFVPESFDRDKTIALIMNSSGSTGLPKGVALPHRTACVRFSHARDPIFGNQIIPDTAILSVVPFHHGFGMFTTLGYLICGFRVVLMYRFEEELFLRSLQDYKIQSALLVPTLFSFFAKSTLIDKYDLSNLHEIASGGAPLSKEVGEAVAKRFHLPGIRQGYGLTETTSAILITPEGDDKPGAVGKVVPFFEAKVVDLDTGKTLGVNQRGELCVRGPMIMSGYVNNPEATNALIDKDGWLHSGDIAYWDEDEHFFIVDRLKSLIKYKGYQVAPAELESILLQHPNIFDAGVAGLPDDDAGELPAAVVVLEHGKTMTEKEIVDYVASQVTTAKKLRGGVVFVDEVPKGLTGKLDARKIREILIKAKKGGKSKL
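Purified P. pyralis luciferase, 10 nM final, with Km-level 10 uM D-luciferin and 10 uM ATP in 50 mM Tris acetate pH 7.5, 10 mM Mg acetate, 0.01% Tween-20, 0.05% BSA; 6-point qHTS titration about 60 µM downward; luminescence read.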
ELG1 genotoxic: qHTS screen for small molecules that induce genotoxicity in human embryonic kidney (HEK293T) cells expressing luciferase-tagged ELG1. HEK293T ELG1-luciferase reporter, luminescence, 16 h. Potency, µM (highest dose often 46 µM), inactives show top-dose activity change, positive = activation, most hits filed as activators. 1.3% of 330,000 active; also: % of control where 0% means no effect; nearly all actives have a fitted effect of over 60% in size
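Quantitative HTS format in 1536-well plates. HEK293T ELG1-luciferase reporter cells receive test compound and are incubated 16 hr at 37 °C, 5% CO2; ONE-Glo added, 30 min room temperature, then luminescence read.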
NPC1 prom act: qHTS Assay for NPC1 Promoter Activators. Huh7 NPC1 promoter luciferase reporter, 24 h. Potency, µM (highest dose often 9.22 µM), inactives show at the top dose activation, most hits filed as activators. 2.4% of 320,000 active. AID 485313, 2010; also: % of control where 0% means no effect; nearly all actives have a fitted effect of over 60% in size
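Luciferase expression driven by the NPC1 promoter was measured in stably transfected Huh7 cells after a 24 h compound incubation, using a luciferase reagent and a luminescence read.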
ELG1 repair inh: qHTS screen for small molecules that inhibit ELG1-dependent DNA repair in human embryonic kidney (HEK293T) cells expressing luciferase-tagged ELG1; HEK293T ELG1-luciferase reporter, luminescence, 16 h; DNA damage induced by 5-fluorouridine; Potency, µM (doses to about 46.1 µM), for inactives: at the top dose activity change, negative = inhibition, usual class: inhibitors; 2.3% of 330,000 active; AID 504467, 2011; also: % is scaled to controls: 0 for no effect and ±100 for the full control effect; nearly all actives have a fitted effect of over 55% in size
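HEK293T cells expressing luciferase-tagged ELG1 (2,000/well) received 5-Fluorouridine plus compound or DMSO for 16 hr at 37 °C. Luciferase was read by ONE-Glo luminescence after 30 min at room temperature.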
Rab9 prom act: qHTS Assay for Rab9 Promoter Activators | Potency, µM (series often up to 9.22 µM), without a hit: at the highest dose activation, negative = inhibition, actives largely listed as activators | 2.8% of 320,000 active | Huh7 Rab9 promoter-luciferase reporter, luminescence, 24 h; also: % of control where 0% means no effect; nearly all actives have a fitted effect of over 60% in size
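Cells were plated at 1500 per well in reduced-serum medium with 10% FBS and left 2 h. Compound in DMSO was then added for 24 h at 37 °C. Reporter signal was read by luminescence after 10 min with luciferase detection reagent.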
Active calls of the source: *; ? = inconclusive; . = no result shown. Calls follow the shape of the dose curve; as a rule, active = well fitted curve in the direction sought with a large enough effect; inconclusive = small, poorly fitted or top-dose-only effect, or another doubt; inactive = no such curve, though single readings can be large; an effect the other way counts as inactive or inconclusive. Potency is read from the fitted curve at half-maximal effect.

SMILES | SMN2 splice up | FLuc modulator | ELG1 genotoxic | NPC1 prom act | ELG1 repair inh | Rab9 prom act
CCOC(=O)c1cccc(Nc2nc(C(=O)OCC)nc3ccccc23)c1 | . | 0.9% | . | . | . | .
C#CCSc1nnc(-c2ccc(O)cc2)o1 | ? | ? | ? | 26.8% | ? | ?
CCn1c(=O)sc2cc(NC(=O)c3cccc(OC)c3)ccc21 | 20.0% | ? | . | . | . | .
Cc1ccc(-c2nnc(SCC(=O)N(C)C)nc2-c2ccc(C)cc2)cc1 | . | 1.6% | 0.6% | -3.8% | ? | -2.1%
COc1cccc(-c2ccc(NC(=O)C3CCCN(CCCn4cccn4)C3)cc2)c1 (stereo not given) | . | 2.9% | -0.2% | 7.7% | -4.9% | 13.8%
O=C(CSc1nccn1-c1cccc(Cl)c1)Nc1ccc2c(c1)OCO2 | . | -4.0% | . | . | . | .
CCn1c(C)c(/C=N/Nc2nc3ccccc3s2)c2ccccc21 | -25.4% | 13.5µM* | 0.1% | ? | -2.4% | 11.8%
CCC(C)(C)c1ccc(OCCCC[n+]2cccc(C)c2C)c(C(C)(C)CC)c1 | . | 1.3% | -8.2% | -29.6% | 2.59µM* | -30.0%
Cc1cc2ncn(C(=O)c3cc(-c4ccccc4)nc4ccccc34)c2cc1C | -0.1% | ? | 0.7% | -0.1% | 1.0% | 0.8%
CC(C)CC1NC(=O)c2ccccc2-n2c1nc1ccc(F)cc1c2=O (stereo not given) | . | 3.4% | 3.2% | -4.4% | 16.6% | -1.5%
O=C(CCN=C1NS(=O)(=O)c2ccccc21)NCc1ccccc1F | . | . | 1.5% | . | 7.8% | .
O=C(c1cnsn1)N1CCC(CO)(Cc2cccc(F)c2)CC1 | . | 13.5µM* | ? | ? | ? | 3.16µM*
CCOC(=O)N1CCC(NC(=O)CSCc2nc(-c3cccc(OC)c3)oc2C)CC1 | -70.0% | 6.4% | -8.8% | -9.8% | 11.6µM* | -19.6%
Nc1ccccc1-c1ccccc1N | . | -0.9% | -0.2% | 5.3% | 13.3% | -9.4%
O=C(Cn1cnc2c(OCc3ccccc3)ncnc21)NCCCc1ccccc1 | . | . | 1.1% | . | 2.6% | .
O=C(Nc1ccc(Cl)cc1)Nc1cccnc1 | 16.0% | 12µM* | ? | 25.0% | ? | ?
Cc1cccc(-n2ncc3c(NC4CCCC4)ncnc32)c1 | . | 3.01µM* | . | . | . | .
COc1ccc(C(=O)Nc2nc3ccccc3s2)cc1OC | . | -3.2% | 2.5% | 1.3% | ? | -1.9%
CC(C)c1ccc(/C=N/NC(=O)c2c(Cl)cnn2C)cc1 | 8.91µM* | 0.675µM* | 18.4µM* | 3.16µM* | ? | 2.82µM*
O=C(c1cnn(C(=O)COc2ccccc2F)c1)c1cc(F)ccc1O | . | -4.5% | -9.7% | 9.2% | -32.3% | -4.2%
CC(C)(C)Nc1nc2ccc([N+](=O)[O-])cc2o1 | . | -4.5% | -6.2% | 9.5% | ? | 12.3%
CCCCN(CCCC)CC(O)Cn1cc(/C=C/C(=O)c2ccccc2)c2ccccc21 (stereo not given) | 0.9% | -3.0% | . | . | . | .
CSc1ccccc1C(=O)Nc1nc2ccccc2c(=O)[nH]1 | . | 19µM* | 6.5% | 24.4% | ? | 2.82µM*
O=C(N[C@H]1C/C=C\C[C@H](CC(=O)N(CCO)Cc2ccccc2)C(=O)N[C@H](Cc2c[nH]c3ccccc23)COC1=O)OCC1c2ccccc2-c2ccccc21 | . | . | -2.9% | . | ? | .
Cc1cccc(NC(=O)C2C3CCCCC32)c1 (stereo not given) | . | 19µM* | ? | ? | ? | ?
SMILES | SMN2 splice up | FLuc modulator | ELG1 genotoxic | NPC1 prom act | ELG1 repair inh | Rab9 prom act
Cc1ccc2nc(-c3ccc(O)cc3)oc2c1 | . | 0.953µM* | ? | 2.51µM* | ? | ?
Cc1ccc(C(=O)Nc2nc(C(C)(C)C)cs2)s1 | -4.7% | 5.36µM* | 4.61µM* | ? | ? | 3.16µM*
COc1cccc(/C=C2/SC(=S)N(CC(=O)NNC(=O)c3ccccc3OC)C2=O)c1 | . | 13.5µM* | 2.9% | -1.9% | -0.6% | -0.4%
O=C(c1cc(Cl)cc(Cl)c1)N1CCN(c2cc(C(F)(F)F)nc3ccccc23)CC1 | . | -0.5% | -8.3% | -2.6% | 20.6µM* | -6.2%
CC(NCc1ccc(OCC(N)=O)cc1)C12CC3CC(CC(C3)C1)C2 (stereo not given) | . | -2.0% | -6.0% | 0.7% | -12.4% | -0.2%
CCSc1nc2c(c(=O)[nH]c(=O)n2C)n1CC(O)COc1ccccc1C (stereo not given) | -4.7% | -0.8% | -14.9% | 1.4% | 16.4µM* | -7.4%
COC(=O)c1ccccc1 | -4.7% | . | . | . | . | .
CCN(CC)S(=O)(=O)c1ccc2c(c1)N(CC(=O)NCc1ccccc1)C(=O)C1CCCCN21 (stereo not given) | . | 5.2% | . | . | . | .
Cc1ccc(-c2ccc(/C=N/NC(N)=S)o2)cc1 | . | 6.75µM* | 12.5% | ? | ? | ?
COc1ccc(-c2cn3cc(C(F)(F)F)cc(Cl)c3n2)cc1 | 2.82µM* | 3.01µM* | 5.8µM* | ? | ? | 2.24µM*
O=C(CN1C(=O)S/C(=C\c2ccccc2)C1=O)Nc1cc([N+](=O)[O-])ccc1O | . | 13.5µM* | -0.7% | 3.2% | -2.8% | 10.6%
O=C(CCN1C(=O)S/C(=C\c2ccc(F)cc2)C1=O)Nc1ccc(C(=O)O)c(O)c1 | . | 2.13µM* | 7.5% | ? | ? | 12.6%
COc1ccc(C)cc1Nc1nc(-c2c[nH]c3ccccc23)cs1 | -9.5% | ? | 1.6% | 0.1% | 9.6% | 1.3%
COc1ccc(CC(=O)Nc2cccc(C(=O)Nc3cccc(C)c3)c2)cc1 | . | -6.1% | 5.5% | -1.9% | -10.6% | 0.1%
CCn1c(=O)cc(OCC(=O)Nc2cccnc2)c2ccccc21 | -4.0% | -0.8% | 13.0% | -0.6% | ? | 9.0%
O=C(Nc1ccc(CN2CCS(=O)(=O)CC2)cc1)c1ccc(Cl)cc1 | . | ? | -1.7% | 1.9% | 10.3µM* | 0.2%
O=C(COC(=O)c1cc(S(=O)(=O)N2CCOCC2)ccc1F)NCCc1ccc(F)cc1 | . | . | 1.5% | . | 0.0% | .
COc1cc(C(=O)Nc2sc3c(c2C(N)=O)CCC(C)C3)cc(OC)c1OC (stereo not given) | 0.4% | -1.7% | . | . | . | .
COc1ccccc1CN(C(=O)c1cnccn1)C(C(=O)NC1CCCCC1)c1cc(OC)c(OC)c(OC)c1 (stereo not given) | . | 2.9% | -2.7% | -3.3% | 3.3% | 0.6%
COc1ccc(-c2ccc(SCC(=O)NCc3ccco3)nn2)cc1 | 7.0% | 8.49µM* | ? | 21.2% | ? | ?
CCc1cc(C(=O)NC(C)c2ccccc2)no1 (stereo not given) | -2.1% | 2.1% | . | . | . | .
CCOC(=O)C1CCN(C(=O)Cn2ncc3c([nH]c4ccc(C)cc43)c2=O)CC1 | . | -1.2% | . | . | . | .
